According to PubChem BioAssay (NCATS):
“And” between values parts separate entries of the source, which are not always exact repeats. Identical values can stand only once. Inconclusive results are not listed. A call without a number means that no potency is given here. Where a structure was tested more than once in an assay, its records may differ in their call. The source made the active and inactive calls. Unless noted, calls come from the whole dose curve; as a rule, active = well fitted curve in the direction sought with a large enough effect; inconclusive = small, poorly fitted or top-dose-only effect, or another doubt; inactive = no such curve, though single readings can be large; an effect the other way counts as inactive or inconclusive.

What was measured:
[1] = S16 Schwann cell PMP22 intronic element beta-lactamase assay (AID 624044; calls by dose curve; note: nearly all actives have a fitted effect of over 15% in size)
How it was run: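 Rat S16 Schwann cells with beta-Lac driven by a PMP22 intronic element, compound-treated 24 h at 37 °C. LiveBLAzer FRET B/G read: 460 nm normalized to potassium clavulanate vs DMSO; 535 nm FRET as viability; concentration-effect curves classified.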

[2] = qHTS assay for small molecule activators of the p53 signaling pathway (AID 651743; active = well fitted activation curve with a large enough effect in the signal ratio, not every such curve was filed as active; the % refers to the signal ratio; note: series mostly up to about 92 µM); details: HCT-116 p53RE-bla, beta-lactamase FRET ratio, 16 h; activation: stronger effect = higher value
How it was run: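 Cell-based beta-lactamase reporter (p53 response elements, HCT-116 background). After a 5-hour preincubation, cells received compound for 16 hours at 37 C; substrate development ran 2 hours at room temperature.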

[3] = qHTS assay for small molecule activators of the nuclear factor-kappa B (NF-kB) signaling pathway (AID 651749; active = well fitted activation curve with a large enough effect in the signal ratio; the % refers to the signal ratio; note: series mostly up to about 77 µM); details: NF-kB-bla ME-180 cells, beta-lactamase FRET ratio, 16 h; stronger effect = higher value
How it was run: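 Screening used 2,000 ME-180 reporter cells per well exposed to pinned compound (23 nL) or DMSO; after 16 hr at 37C, beta-lactamase expression under NF-kB control was assessed through FRET.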

[4] = qHTS assay for small molecule disruptors of the mitochondrial membrane potential - 1 hr assay (AID 651754; calls by dose curve; note: nearly all actives have a fitted effect of over 35% in size; note: potency is the fitted concentration of half-maximal effect)
How it was run: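 HepG2 cells, attached overnight, were exposed to compound for 1 hr at 37C, then stained 30 min with a potentiometric dye. Ratio of red aggregate (590nm) to green monomer (535nm) fluorescence reports membrane potential; collapse shifts signal toward green.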

[5] = qHTS assay for small molecule disruptors of the mitochondrial membrane potential - 5 hr assay (AID 651755; calls by dose curve; note: nearly all actives have a fitted effect of over 40% in size; note: potency is the fitted concentration of half-maximal effect)
How it was run: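 HepG2 cells, attached overnight at 37C, were exposed to compound or DMSO for 5 hr at 37C, 5% CO2. Mito-MPS dye was then added for 30 min, and fluorescence read at 490/535 nm (monomers) and 540/590 nm (aggregates).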

[6] = qHTS assay for environmental chemicals that activate the Aryl hydrocarbon Receptor (AhR) signaling pathway (AID 651777); details: 1A2-DRE human hepatoma cells, luciferase, 24 h; activation: stronger effect = higher value; note: nearly all actives have a fitted effect of over 15% in size
How it was run: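 Following a 24 hr incubation with test chemicals at 37 C and 5% CO2, 1A2-DRE human hepatoma cells received One-Glo reagent; after 30 min at room temperature, luciferase output reflected CYP1A2 induction via AhR.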

[7] = target: Peroxisome proliferator-activated receptor alpha (Homo sapiens) (UniProt Q07869); assay: qHTS assay for small molecule agonists of the peroxisome proliferator-activated receptor alpha (PPARalpha) signaling pathway (AID 651778); details: PathHunter PPARalpha complementation, chemiluminescence, 6 h; stronger effect = higher value
Peroxisome proliferator-activated receptor alpha (Homo sapiens), sequence (Q07869 whole entry, looked up): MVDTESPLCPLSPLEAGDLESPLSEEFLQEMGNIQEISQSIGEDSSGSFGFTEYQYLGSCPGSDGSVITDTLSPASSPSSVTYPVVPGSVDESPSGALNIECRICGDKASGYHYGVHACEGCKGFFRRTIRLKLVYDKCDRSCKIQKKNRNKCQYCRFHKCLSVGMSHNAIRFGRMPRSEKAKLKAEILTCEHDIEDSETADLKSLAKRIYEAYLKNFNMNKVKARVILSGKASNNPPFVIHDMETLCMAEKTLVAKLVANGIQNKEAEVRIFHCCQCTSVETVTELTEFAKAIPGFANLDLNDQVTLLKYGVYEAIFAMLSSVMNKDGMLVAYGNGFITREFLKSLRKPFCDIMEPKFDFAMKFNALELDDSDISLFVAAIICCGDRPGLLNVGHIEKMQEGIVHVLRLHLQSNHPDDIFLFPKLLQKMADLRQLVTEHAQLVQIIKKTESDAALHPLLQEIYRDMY
How it was run: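 Cells plated at 2,000/well and held overnight at 37 C, 5% CO2, then compound added by pin tool for 6 hr; after PathHunter detection reagent and 60 min at room temperature, chemiluminescence from enzyme complementation was read.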

[8] = target: Nuclear receptor ROR-gamma (Homo sapiens) (UniProt P51449); assay: qHTS assay for small molecule antagonists of the retinoid-related orphan receptor gamma (ROR-gamma) signaling pathway (AID 651802); note: nearly all actives have a fitted effect of over 60% in size; note: potency is the fitted concentration of half-maximal effect
Nuclear receptor ROR-gamma (Homo sapiens), sequence (P51449 whole entry, looked up): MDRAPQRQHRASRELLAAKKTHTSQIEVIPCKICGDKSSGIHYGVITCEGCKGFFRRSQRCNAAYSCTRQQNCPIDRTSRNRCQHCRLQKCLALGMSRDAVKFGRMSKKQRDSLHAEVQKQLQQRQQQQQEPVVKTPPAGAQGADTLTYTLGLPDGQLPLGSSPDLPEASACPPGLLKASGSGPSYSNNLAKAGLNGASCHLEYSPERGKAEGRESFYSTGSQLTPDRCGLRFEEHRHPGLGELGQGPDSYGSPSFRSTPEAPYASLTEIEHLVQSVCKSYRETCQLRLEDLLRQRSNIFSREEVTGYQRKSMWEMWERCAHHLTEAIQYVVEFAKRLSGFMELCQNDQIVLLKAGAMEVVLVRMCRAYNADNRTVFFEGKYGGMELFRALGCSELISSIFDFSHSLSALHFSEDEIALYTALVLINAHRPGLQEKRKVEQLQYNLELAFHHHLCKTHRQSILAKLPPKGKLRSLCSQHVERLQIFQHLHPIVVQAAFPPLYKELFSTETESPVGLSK
How it was run: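 CHO cells with TET-inducible ROR-gamma and RORE-luciferase reporter, dosed then doxycycline-induced. After 16 h at 37C, One-Glo luminescence read; decreased signal indicates antagonism.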

[9] = qHTS assay for small molecule agonists of the antioxidant response element (ARE) signaling pathway measured by Nrf2-dependant transcriptional activity (AID 720636; active = well fitted curve in the direction sought with a large enough effect in the repeat runs; an effect the other way counts as inactive or inconclusive;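 note: HepG2 cells with an ARE-driven luciferase reporter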)
How it was run: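 ONE-Glo luminescence, read 30 min after reagent addition at room temperature, reflected ARE reporter activity in HepG2 cells that had been incubated with compound for 16 hr at 37 C in 1% dialyzed FBS.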

[10] = target: Glutaminase kidney isoform, mitochondrial (Homo sapiens) (UniProt O94925); assay: qHTS for Inhibitors of Glutaminase (GLS): LOPAC Validation (AID 624146); note: nearly all actives have a fitted effect of over 60% in size; note: potency is the fitted concentration of half-maximal effect
Glutaminase kidney isoform, mitochondrial (Homo sapiens), sequence (O94925 whole entry, looked up, canonical isoform): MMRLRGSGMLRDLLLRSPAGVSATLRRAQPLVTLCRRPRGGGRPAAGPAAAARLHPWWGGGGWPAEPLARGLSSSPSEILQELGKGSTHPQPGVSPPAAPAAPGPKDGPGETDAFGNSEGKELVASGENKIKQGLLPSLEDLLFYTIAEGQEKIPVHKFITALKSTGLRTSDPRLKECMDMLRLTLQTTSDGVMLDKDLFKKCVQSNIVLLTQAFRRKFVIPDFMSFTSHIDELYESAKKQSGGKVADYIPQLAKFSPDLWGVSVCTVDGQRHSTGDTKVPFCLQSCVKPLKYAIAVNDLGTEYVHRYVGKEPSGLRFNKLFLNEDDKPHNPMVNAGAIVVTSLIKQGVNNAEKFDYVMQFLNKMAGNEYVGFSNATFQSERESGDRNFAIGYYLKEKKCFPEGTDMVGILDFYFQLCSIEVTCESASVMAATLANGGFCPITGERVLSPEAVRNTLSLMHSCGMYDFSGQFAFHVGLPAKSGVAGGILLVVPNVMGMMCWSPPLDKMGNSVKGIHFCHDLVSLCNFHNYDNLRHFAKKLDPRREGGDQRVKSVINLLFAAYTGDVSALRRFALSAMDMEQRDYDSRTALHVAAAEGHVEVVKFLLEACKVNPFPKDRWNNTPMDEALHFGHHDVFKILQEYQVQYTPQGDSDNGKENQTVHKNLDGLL
How it was run: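 Glutamate formation by hKGA was monitored fluorometrically using coupled glutamate oxidase, HRP and Amplex Red. Substrate was added as 1 mM L-glutamine solution; incubation was 30 min at RT after an initial read.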

[11] = qHTS of Trypanosoma Brucei Inhibitors: LOPAC Validation (AID 624147)
How it was run: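 Screened from lowest to highest concentration, compounds were pinned into TbPYK/substrate mixtures, and ADP (130 uM final) was added. Plates sat at room temperature for 45 min prior to Kinase-Glo Plus detection by luminescence.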

[12] = target: Glucagon-like peptide 1 receptor (Homo sapiens) (UniProt P43220); assay: qHTS of GLP-1 Receptor Agonists: LOPAC Validation (AID 624148);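 note: higher luminescence signal means agonism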
Glucagon-like peptide 1 receptor (Homo sapiens), sequence (P43220 whole entry, looked up): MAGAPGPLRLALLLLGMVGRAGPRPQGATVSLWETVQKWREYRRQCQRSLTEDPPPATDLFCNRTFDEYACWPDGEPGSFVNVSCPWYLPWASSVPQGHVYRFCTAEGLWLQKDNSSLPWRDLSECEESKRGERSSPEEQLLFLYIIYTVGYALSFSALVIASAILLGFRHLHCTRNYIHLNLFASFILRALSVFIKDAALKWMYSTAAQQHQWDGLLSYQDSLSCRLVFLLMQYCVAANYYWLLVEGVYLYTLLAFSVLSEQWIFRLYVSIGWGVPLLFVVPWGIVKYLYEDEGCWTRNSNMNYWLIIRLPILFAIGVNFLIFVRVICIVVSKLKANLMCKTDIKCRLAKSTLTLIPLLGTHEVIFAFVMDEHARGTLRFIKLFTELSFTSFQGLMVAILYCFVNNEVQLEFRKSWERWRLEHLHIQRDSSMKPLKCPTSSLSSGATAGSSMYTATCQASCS
How it was run: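 HEK293 cells stably co-expressing a cAMP-responsive luciferase reporter and a hypersensitive GLP-1R were plated 12 h at 37 °C and exposed to compounds for 4-6 hr at 37 °C, 5% CO2. Luminescence was read 12 min after adding detection reagent.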

[13] = qHTS of Nrf2 Activators: LOPAC Validation (AID 624149)
How it was run: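 AREc32_Fluc cells, 1000/well in OPTI-MEM with 5% FBS, grown overnight, then exposed to compounds for 24 hr at 37 deg C, 5% CO2. ARE-driven firefly luciferase read by Steady-Glo luminescence after 30 min at RT.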

[14] = HTS Assay for Allosteric Antagonists of the Human D2 Dopamine Receptor: Hit Validation in HTRF (AID 624455);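 note: stable D1 dopamine receptor cell line scored for blocking the D1 response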
How it was run: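 Hit validation in cells stably expressing the D1 dopamine receptor, run in HTRF format. Compounds were tested for their ability to inhibit the D1-mediated response.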

[15] = target: Arylsulfatase A (Homo sapiens) (UniProt P15289); assay: qHTS screen for enhancers of Arylsulfatase A (ASA1): LOPAC Validation Assay (AID 720538)
Arylsulfatase A (Homo sapiens), sequence (P15289 whole entry, looked up): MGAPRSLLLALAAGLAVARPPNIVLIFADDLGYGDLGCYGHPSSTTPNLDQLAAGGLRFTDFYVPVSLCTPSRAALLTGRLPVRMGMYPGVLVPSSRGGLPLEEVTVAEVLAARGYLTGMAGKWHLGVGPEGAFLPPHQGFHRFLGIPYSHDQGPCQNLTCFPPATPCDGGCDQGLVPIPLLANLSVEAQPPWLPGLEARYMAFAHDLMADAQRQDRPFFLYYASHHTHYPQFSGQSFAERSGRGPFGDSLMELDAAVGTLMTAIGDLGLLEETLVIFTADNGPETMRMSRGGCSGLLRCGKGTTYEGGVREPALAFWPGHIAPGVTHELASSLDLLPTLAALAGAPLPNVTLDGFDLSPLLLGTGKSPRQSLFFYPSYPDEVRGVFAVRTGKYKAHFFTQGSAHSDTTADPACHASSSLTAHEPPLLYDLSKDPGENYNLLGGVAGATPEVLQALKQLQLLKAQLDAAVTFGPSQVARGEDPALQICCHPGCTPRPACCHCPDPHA
How it was run: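 Read-out: fluorescence at Ex=525/Em=598 nm after 1N NaOH final stop. Patient fibroblasts carrying ASA-I179S had 48h compound exposure, then 14h room-temperature pNCS hydrolysis (0.5mM final) in lysis buffer. Signal increase = enhanced activity.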

[16] = qHTS for compounds that reverse cellular toxicity of Amyloid beta (A-beta) peptide in yeast: LOPAC Validation Assay (AID 720559)
How it was run: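 OD600 growth readout after 48 hr at 30 C; A-beta-toxic yeast plus pinned compounds in medium. Normalization: DMSO = negative, equimolar FeCl3 + clioquinol = positive.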

[17] = qHTS for Activators of Parkin Expression: LOPAC Validation Assay (NLuc Reporter) (AID 720572)
How it was run: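 Neuronal line stably carrying a FLuc/NLuc coincidence reporter under the Parkin promoter, seeded 24 h, then dosed in 7-point series for 24 h at 37 C. NLuc luminescence read after FLuc; normalized to DMSO and positive control (100%).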

[18] = qHTS for Activators of Parkin Expression: LOPAC Validation Assay (FLuc Reporter) (AID 720573)
How it was run: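 FLuc luminescence read-out from a neuronal line expressing a Parkin-promoter-driven coincidence reporter. Cells treated 24 h at 37 C, 5% CO2 with compounds at 7 concentrations; signal increase normalized to DMSO and positive control.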

[19] = qHTS assay to identify small molecules that stimulate interleukin-8 (IL-8) secretion (AID 651758; active = well fitted activation curve with a large enough effect in the signal ratio; the % refers to the signal ratio; note: potency is the fitted concentration of half-maximal effect)
How it was run: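 THP-1, 2000 cells/well; cpd 16 h, 37 C; add cryptate + XL665 anti-IL-8 Abs; RT 1-3 h; TR-FRET read.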

C[C@H]1CCC[C@H](O)CCCCCc2cc(O)cc(O)c2C(=O)O1
Potency [1]: inactive | activation [2]: -0.975% (inactive) | activation [3]: -0.26% (inactive) | Potency [4]: 33.5 µM (active) | Potency [5]: 37.6 µM (active) | activation [6]: -1.64% (inactive) | max response [7]: -2.71% (inactive) | Potency [8]: 42.2 µM (active) | Potency [9]: inactive

CCn1cnc2c(Nc3cccc(Cl)c3)nc(N[C@@H]3CCCC[C@@H]3N)nc21
Potency [10]: inactive | Potency [11]: inactive | outcome [12]: inactive | Potency [13]: inactive | Potency [14]: inactive | Potency [15]: inactive | outcome [16]: inactive | Potency [17]: inactive | outcome [18]: inactive

COc1cc(CC(C)N)c(OC)cc1I (configuration not stated)
Potency [10]: inactive | Potency [11]: inactive | outcome [12]: inactive | Potency [13]: inactive | Potency [14]: inactive | Potency [15]: inactive | outcome [16]: inactive | Potency [17]: inactive | outcome [18]: inactive

CC(C)(C)c1cc(O)ccc1O
Potency [1]: inactive | activation [2]: -3.68% (inactive) and -3.53% (inactive) and -5.7% (inactive) | activation [3]: -2.1% (inactive) and -2.15% (inactive) and -3.27% (inactive) | Potency [4]: inactive | Potency [5]: inactive | Potency [19]: inactive and 66.8 µM (active) | activation [6]: 12.6% (inactive) and 10.4% (inactive) | max response [7]: -2.46% (inactive) and -4.08% (inactive) and -1.53% (inactive) | Potency [8]: 16.8 µM (active) and 29.8 µM (active)

NCC(CP(=O)(O)O)c1ccc(Cl)cc1 (configuration not stated)
Potency [10]: inactive | Potency [11]: inactive | outcome [12]: inactive | Potency [13]: inactive | Potency [14]: inactive | Potency [15]: inactive | outcome [16]: inactive | Potency [17]: inactive | outcome [18]: inactive

CC(C)(C)c1o[nH]c(=O)c1CC(N)C(=O)O (configuration not stated)
Potency [10]: inactive | Potency [11]: inactive | outcome [12]: inactive | Potency [13]: inactive | Potency [14]: inactive | Potency [15]: inactive | outcome [16]: inactive | Potency [17]: inactive | outcome [18]: inactive

Cc1o[nH]c(=O)c1CC(N)C(=O)O (configuration not stated)
Potency [10]: inactive | Potency [11]: inactive | outcome [12]: inactive | Potency [13]: inactive | Potency [14]: inactive | Potency [15]: inactive | outcome [16]: inactive | Potency [17]: inactive | outcome [18]: inactive

C[C@H](N)Cc1cccc(C(F)(F)F)c1
Potency [10]: inactive | Potency [11]: inactive | outcome [12]: inactive | Potency [13]: inactive | Potency [14]: inactive | Potency [15]: inactive | outcome [16]: inactive | Potency [17]: inactive | outcome [18]: inactive

CN1CCC(c2c[nH]c3ccc(O)cc23)CC1
Potency [10]: 1.26 µM (active) | Potency [11]: inactive | outcome [12]: inactive | Potency [13]: inactive | Potency [14]: inactive | Potency [15]: inactive | outcome [16]: inactive | Potency [17]: inactive | outcome [18]: inactive

NNC(N)=O
Potency [10]: inactive | Potency [11]: inactive | outcome [12]: inactive | Potency [13]: inactive | Potency [14]: inactive | activation [3]: -0.594% (inactive) | Potency [4]: inactive | Potency [5]: inactive | activation [6]: 0.598% (inactive) | max response [7]: -2.31% (inactive) | Potency [8]: inactive | Potency [15]: inactive | outcome [16]: inactive | Potency [17]: inactive | outcome [18]: inactive | Potency [9]: inactive
